An excerpt weighted towards active compounds, which were near 2.6% of everything screened.
TCR-CD3 inh: human TCR-CD3 binding inhibition | TAMRA-labeled TCR probe fluorescence, biochemical | inhibition, % at 9.4 µM | 360,000 tested, 0.37% active; in the data active = inhibition above about 19%;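 note: recombinant mutant TCR 2C K166C tagged with TAMRA read by polarization; 0% = receptor in buffer alone and 100% = receptor with positive control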
PAD4 FP inh: inhibitors of human PAD4. inhibition, % at 6.36 µM. 330,000 tested, 0.41% active. recombinant PAD4, RCA probe fluorescence polarization. AID 485272. Q9UM07;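 active = percent inhibition above a cutoff equal to the mean of all tested compounds plus 3 SD, cut at about 15% in these data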;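 note: 0% = PAD4 with RCA probe and DMSO and 100% = probe without PAD4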
Fam108B inh: Fam108B inhibition, counter-screen for RBBP9 inhibitors. recombinant Fam108B, FP-Rh probe fluorescence polarization. inhibition, % at 9.51 µM. 300,000 tested, 0.33% active;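 active = inhibition above the screen mean inhibition plus 3 SD, computed separately per campaign, cut at about 18% in these data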;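 note: inhibitors lower polarization as less probe binds the enzyme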
SIAE inh: blocks human sialic acid acetylesterase | AID 1053197 | 370,000 tested, 0.69% active | inhibition, % at 9.66 µM | Q9HAT2 | SIAE FP-Rh probe binding, fluorescence polarization;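 active = inhibition above a cutoff: mean of compounds within the control limits plus 3 SD of those, cut at about 17% in these data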;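 note: 0% = plate median of compound wells and 100% = probe without SIAE protein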
Target sequence (Q9HAT2 whole entry, looked up): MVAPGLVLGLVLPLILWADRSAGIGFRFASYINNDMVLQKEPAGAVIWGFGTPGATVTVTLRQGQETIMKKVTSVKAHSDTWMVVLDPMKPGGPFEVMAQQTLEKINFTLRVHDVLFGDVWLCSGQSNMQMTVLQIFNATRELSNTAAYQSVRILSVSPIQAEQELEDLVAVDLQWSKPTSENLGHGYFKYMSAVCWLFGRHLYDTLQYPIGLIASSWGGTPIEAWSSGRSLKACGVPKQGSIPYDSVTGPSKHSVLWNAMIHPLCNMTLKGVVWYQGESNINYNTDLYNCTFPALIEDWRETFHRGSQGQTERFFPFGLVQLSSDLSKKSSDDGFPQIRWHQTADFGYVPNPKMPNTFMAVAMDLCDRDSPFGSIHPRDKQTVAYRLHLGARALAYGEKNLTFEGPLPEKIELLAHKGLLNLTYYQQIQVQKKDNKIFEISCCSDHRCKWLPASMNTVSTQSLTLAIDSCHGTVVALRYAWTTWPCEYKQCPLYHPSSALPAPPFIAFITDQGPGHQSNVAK
PME-1 primary: PME-1 (human) inhibition. 320,000 tested, 0.53% active. AID 2130. inhibition, % at 5.9 µM. recombinant PME-1, FP-Rh probe fluorescence polarization;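 active = inhibition above the campaign mean of all compounds plus 3 SD, cut at about 26% in these data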;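 note: competitive labeling of PME-1 active site by serine hydrolase directed probe; 0% = PME-1 with DMSO and 100% = wells lacking PME-1 enzyme; inhibitors block probe labeling so polarization falls and inhibition rises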
PRMT1 inh: inhibitors of human PRMT1; Q99873; recombinant PRMT1, activity-based probe fluorescence polarization; inhibition, % at 2.79 µM; 370,000 tested, 1.3% active; AID 652257;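 active = inhibition above about 21% made by adding two undisclosed values, limit read from the data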
PRMT1 inh conf: PRMT1 (human) inhibition, FP confirmation. shares compounds with PRMT1 inh. recombinant His-PRMT1, activity-based probe fluorescence polarization. inhibition, % at 2.79 µM. 3,300 tested, 42% active. AID 687036;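 active = mean inhibition across replicates above the hit cutoff derived for the earlier primary screen, cut at about 22% in these data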
Active calls of the source: *; . = not tested or not shown.

SMILES	TCR-CD3 inh	PAD4 FP inh	Fam108B inh	SIAE inh	PME-1 primary	PRMT1 inh	PRMT1 inh conf
CCOC(=O)c1cc(CC)sc1N1C(=O)CC(Sc2ccccc2C(=O)O)C1=O (stereo not given)	-8	9	-1	5	0	54*	56*
COc1ccc(C(=O)N2CCN=C2SC)cc1OC	0	-4	1	12	3	1	.
CCCC(=O)Nc1cc(OC)c(NC(=S)Nc2ccc(CC)cc2)cc1OC	7	.	.	10	.	-1	.
CS(=O)(=O)Cc1ccc(C(=O)Nc2cccc(-c3nc4ccccc4[nH]3)c2)cc1	-10	-3	-17	-54	-37	-5	.
NC(=O)C1CCN(C2CC(=O)N(c3cccc(F)c3)C2=O)CC1 (stereo not given)	8	4	1	-10	-4	29*	2
COc1ccc(S[C@]2(C(=O)N(C)C)CC(=O)N(C(=O)C3CC3)[C@@H]2c2ccc(OC)cc2)cc1	.	.	.	-2	.	42*	34*
COc1ccc2c(c1)Sc1ccc(Cl)cc1N2	.	.	.	2	.	12	.
Cc1ccc(-n2c(N)c(C(=O)N3CCOCC3)sc2=S)cc1	4	0	3	4	3	8	.
N#CC1=C(SCC(=O)c2ccccc2)NC2=C(C(=O)CCC2)C1c1ccco1 (stereo not given)	-3	-4	0	-3	10	35*	3
Cc1cc(C(=O)CSc2ncccn2)c(C)n1-c1cccc(F)c1	-2	-3	-1	-5	-1	0	.
C[C@@H]1CCCCO[C@H](CN(C)Cc2ccc(Cl)c(Cl)c2)[C@H](C)CN([C@@H](C)CO)C(=O)c2cc(NC(=O)Nc3ccc(F)cc3)ccc2O1	1	.	.	-16	.	-5	.
COc1cccc(OCC(O)CN2CCN(c3ccccc3)CC2)c1 (stereo not given)	-2	-2	1	7	-2	0	.
Cc1ccc(-c2n[nH]c(=S)n2-c2ccccc2)cc1	-4	4	1	1	1	5	.
Cc1ccc(S(=O)(=O)Nc2cccc3ncccc23)cc1	-7	2	-2	2	-4	1	.
O=C(CN1CC[n+]2c(-c3cccs3)csc21)c1ccc(-c2ccccc2)cc1	3	2	6	-1	2	32*	40*
CCCCOc1ccc(N2C(=O)CC(NCCc3ccc(S(N)(=O)=O)cc3)C2=O)cc1 (stereo not given)	4	1	2	4	-4	40*	6
Cc1[nH]c(=S)c(C#N)c2c1CCCC2	1	-7	-3	6	1	40*	19
C[C@H]1[C@H](NCc2cccnc2)CC[C@@]23CCCN2C(=O)CCC[C@@H]13	.	.	.	-5	.	1	.
Cc1cc(Cl)ccc1N=c1ssnc1Cl	-2	-4	-6	-6	5	44*	94*
C[C@H]1[C@@H](O)CC[C@@]23CCCN2C(=O)CCC[C@@H]13	.	.	.	-3	.	-3	.
CN(C)c1ccc(/C=N\NC(=S)SCN2C(=O)C3CCC(C)(C2=O)C3(C)C)cc1 (stereo not given)	-1	-2	8	1	14	43*	8
CN(C)c1ccc(C(=S)N2CCN(Cc3ccccc3)CC2)cc1	1	0	9	2	-9	55*	64*
S=C(Nc1ccc(Cl)c(Cl)c1)NC1CCCCC1	.	1	-4	.	-22	.	.
S=c1[nH]nc(-c2cc3ccccc3o2)n1Cc1ccccc1	0	5	1	8	7	25*	16
Cc1ccc(/C=N\NC(=O)C2COc3cc4ccccc4cc3O2)o1 (stereo not given)	5	-2	8	-3	-2	0	.
SMILES	TCR-CD3 inh	PAD4 FP inh	Fam108B inh	SIAE inh	PME-1 primary	PRMT1 inh	PRMT1 inh conf
COc1ccc(N(CC(=O)NCCSCc2c(F)cccc2Cl)S(C)(=O)=O)cc1OC	.	0	-3	.	-3	.	.
Clc1cccc(CNc2ccn3nc(-c4cccs4)cc3n2)c1	1	.	.	-11	.	3	.
CCC1CCC(C(=O)NNC(=O)c2cc(-c3ccco3)[nH]n2)CC1 (stereo not given)	1	-16	6	-2	4	83*	2
Cc1nc2ccccc2nc(=O)c1NNc1ccccc1	3	.	.	13	.	2	.
COC(=O)C1CN(C(=O)OC(C)(C)C)C2=C1C(=O)CC(C)(C(=O)OC(C)(C)C)C2 (stereo not given)	.	.	.	6	.	-2	.
O=C1C=CC(=O)N1c1ccc(O)cc1	-5	-3	-5	-16	-1	90*	92*
O=C(NC(=S)N1CCCCC1CO)c1cccs1 (stereo not given)	-2	2	.	-8	.	33*	13
O=C1NC(=S)SC1=C1CCCCCC1	5	1	0	3	6	32*	0
COc1cc(/C=C2\C(=O)NN(c3ccc(C)cc3)C2=O)cc([N+](=O)[O-])c1O	2	-6	4	3	-5	30*	9
Cc1ccc(O)c(NC(=O)C2=CC(c3ccco3)=NS(=O)(=O)N2C)c1	4	-2	6	4	-2	97*	-1
Oc1c(C=Nc2ccccc2)sc2ccccc12	-11	3	0	-9	1	59*	32*
Cc1ccc(-c2csc3n[nH]c(=S)n23)cc1	1	8	5	17	5	61*	7
Nc1nc(SCC(=O)c2cc3ccccc3o2)n[nH]1	-3	-4	1	-1	-6	71*	13
O=C(N/N=C/c1ccc(O)c(Br)c1)c1cc2c(ccc3ccccc32)o1	-12	.	.	1	.	-3	.
Fc1ccc(CSc2ccc(-c3ccco3)nn2)cc1	-6	-1	5	6	1	54*	-1
COc1ccc(CN2CCC(CNC(=O)Nc3ccccc3)CC2)cc1	.	.	.	7	.	-6	.
CN(CCO)c1ccc2c(c1)Oc1ccccc1CN(Cc1cn(Cc3ccccc3C(F)(F)F)nn1)S2(=O)=O	.	.	.	1	.	0	.
N#CC(C#N)=C1C=CC=CN1/C(=C\c1ccccc1Cl)C(=O)c1ccccc1	6	4	6	5	12	29*	32*
Cc1cccc(NC(c2ccc(C)s2)c2ccc3ccc(C)nc3c2O)n1 (stereo not given)	-1	-6	-1	3	1	26*	28*
CC(=O)N[C@@H](C)CCc1ccc(Oc2ccc(OC(C)C)nc2)cc1	.	.	.	-9	.	-6	.
CC1(C)C(C(=O)OCC(Cl)(Cl)Cl)N2C(=O)C(NC(=O)Cc3ccccc3)C2S1=O (stereo not given)	5	0	-7	7	-1	14	.
Cc1ccc(-c2nnc(SCC(=O)NNC(=S)Nc3ccccc3)n2C2CCCCC2)cc1	.	.	.	7	.	3	.
CN(C(=O)CSc1ncnc2sc3c(c12)CCC3)C1CCS(=O)(=O)C1 (stereo not given)	-1	-5	.	9	6	3	.

Screening data from PubChem BioAssay.
